Source: PubChem
In the library only some 2.4% were active in any assay of this set; here they are far more common.
ANO1 activ = activators or potentiators of mouse TMEM16A chloride channel; 0.3% of 340,000 active; HEK293 TMEM16A/YFP-H148Q/I152L, iodide quench fluorescence; hits give low values; B-score at 10 µM; AID 623877;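 active = fluorescence-ratio B-score plate-corrected deviation score at least 3 library SD below zero, with starting fluorescence score within 5 deviations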;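 also: channel opened by trigger with iodide after compound preincubation; score built on the fluorescence ratio of max minus min over baseline; more negative score means more quench and so TMEM16A activation or potentiation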
TLR4 MyD88 comp = TLR4-MyD88 interaction inhibition in cells | HeLa CL3-4 TLR4/MyD88 BLA complementation, FRET ratio | inhibition, % at 8.4 µM | 0.18% of 200,000 active | AID 861; in the data active = inhibition above about 25%;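 also: 0% = vehicle and 100% = reference inhibitor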
m5-HT2A agonist = mouse HTR2A agonism via beta-arrestin recruitment; CHO-K1 mHTR2A beta-arrestin complementation, luminescence; percent of 30 µM serotonin response; activation, % at 7.6 µM; 0.66% of 360,000 active; AID 624169;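 active = activation above a run cutoff, the mean activation of all tested compounds plus 3 SD, cut at about 14% in these data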;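 also: 0% = plate median of compound wells and 100% = 30 µM serotonin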
NOD2 RIPK2 PPI = blocks binding of human NOD2 to RIPK2; CHO BLA complementation NOD2-RIPK2, CCF4 ratio; inhibition, % at 4.98 µM; 0.38% of 360,000 active; AID 624267; in the data active = inhibition above about 21%;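 also: 0% = vehicle only and 100% = reference blocker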
ANO1 block = blocks the mouse calcium-activated chloride channel TMEM16A | HEK293 TMEM16A/YFP iodide influx fluorescence, ionomycin | normalized B-score (activity score, 25-100; higher = stronger inhibition) at 10 µM | 1.2% of 310,000 active | Q8BHY3;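 active = ratio plate-corrected score three or more library SD toward inhibition, starting fluorescence score within five deviations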;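 also: score derived from kinetic fluorescence span divided by baseline fluorescence per well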
TLR9-MyD88 inh = TLR9-MyD88 interaction inhibition; AID 504734; inhibition, % at 4.98 µM; Q9NR96+Q99836; CHO BLA complementation TLR9-MyD88, CCF4 FRET ratio; 0.21% of 340,000 active;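 active = inhibition above the mean over all tested compounds plus 3 SD, cut at about 21% in these data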;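 also: 0% = DMSO only wells and 100% = clavulanate BLA inhibitor control wells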
MOR ag counter = OPRM1 agonism in mouse HTR2A counterscreen; activation, % at 9.3 µM; AID 624380; shares compounds with m5-HT2A agonist; 5.3% of 2,300 active; U2OS OPRM1 beta-arrestin PathHunter, luminescence; DMSO 0%, DAMGO 9.3 µM 100%;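 active = mean activation above the mean of DMSO-only wells plus 3 SD, cut at about 0.5% in these data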
Target sequence (P35372 whole entry, looked up): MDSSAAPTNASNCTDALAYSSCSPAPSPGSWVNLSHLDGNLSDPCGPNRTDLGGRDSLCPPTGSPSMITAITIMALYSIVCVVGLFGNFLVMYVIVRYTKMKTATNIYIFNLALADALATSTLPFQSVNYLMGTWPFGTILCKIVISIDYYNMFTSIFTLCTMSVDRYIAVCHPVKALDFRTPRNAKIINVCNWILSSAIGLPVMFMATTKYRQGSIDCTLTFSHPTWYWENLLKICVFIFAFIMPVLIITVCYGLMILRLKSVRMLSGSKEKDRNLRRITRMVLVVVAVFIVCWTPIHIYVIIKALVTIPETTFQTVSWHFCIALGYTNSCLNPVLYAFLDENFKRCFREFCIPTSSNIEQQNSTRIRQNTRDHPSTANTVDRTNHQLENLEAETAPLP
HTR2A ag conf = mouse HTR2A agonism confirmed. activation, % at 7.6 µM. 19% of 2,300 active. shares compounds with m5-HT2A agonist. AID 624381. CHO-K1 PathHunter beta-arrestin recruitment, luminescence; DMSO 0%, 30 µM serotonin 100%;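 active = mean activation across triplicates above the hit threshold derived in the original primary screen, cut at about 15% in these data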
* hit, by the source's call; i = inactive; . = no result given.

SMILES	ANO1 activ	TLR4 MyD88 comp	m5-HT2A agonist	NOD2 RIPK2 PPI	ANO1 block	TLR9-MyD88 inh	MOR ag counter	HTR2A ag conf
COc1ccc2ccccc2c1CN1CCN(C(=O)c2ccco2)CC1	i	.	16.9*	-2.0	i	-9.3	-0.3	129.9*
COC(=O)N1CCCCC1c1cc(C(=O)Nc2cccc3c2CCCC3)no1 (configuration not stated)	.	.	16.6*	-3.1	.	.	-0.4	-3.4
Cc1ccc(N2CCN(C(=O)C3CCCN(c4ncnc5c4nc4n5CCCCC4)C3)CC2)c(C)c1 (configuration not stated)	i	.	14.8*	-11.0	i	2.1	-0.7	-3.7
COc1ccccc1CNC(=O)CCNC(=O)N1CC(=O)Nc2ccccc21	i	.	2.1	-5.4	i	-3.3	.	.
CCN(CC(=O)Nc1c(F)cccc1F)C(=O)c1ccc(S(=O)(=O)N2CCCC2)cc1	i	.	-5.2	-7.2	i	-10.4	.	.
N#Cc1c(-c2ccccc2)[nH]c(=S)[nH]c1=O	i	-6.3	21.8*	5.6	i	-2.5	-0.9	-3.8
Cc1ccc(-c2nc3c(c(SCC(=O)N4CCOCC4)n2)COC(C)(C)C3)cc1	i	.	20.0*	-4.5	i	-10.4	-0.4	-2.9
O=C(C1=C(O)C(=O)N(Cc2ccco2)C1c1cccc(O)c1)c1ccco1 (configuration not stated)	i	.	16.8*	-6.6	i	2.4	-0.5	-4.6
Cc1nc(N)ncc1C(=O)Nc1ccccc1	i	-1.6	-3.6	-1.3	i	-5.0	.	.
O=C(NC(=S)Nn1cnc2c(cnn2-c2ccccc2)c1=O)c1ccc(Cl)cc1	i	13.8	41.7*	-2.2	i	-2.3	-0.3	0.1
COc1ccc(-c2ccc(/C=C(\NC(=O)c3ccccc3)C(=O)N3CCOCC3)o2)cc1	i	12.7	0.8	8.6	i	-2.9	.	.
Cc1ccc(C)c(NC(=O)c2ccc[n+](Cc3ccc([N+](=O)[O-])cc3)c2)c1	i	-6.5	15.2*	-2.9	i	6.1	-0.7	-3.4
CC(=O)Nc1ccc(C(=O)Nc2cccc(S(=O)(=O)N(C)c3ccccc3)c2)cc1	i	.	6.7	18.5	.	1.1	.	.
O=[N+]([O-])c1ccc(NN=Cc2ccccc2)nc1	i	.	-2.8	13.9	.	4.0	.	.
COc1ccc2[nH]cc(CCNS(=O)(=O)c3ccccc3)c2c1	i	-5.4	-3.9	3.4	i	4.9	.	.
CSC(=S)N/N=C(\C)c1ccccc1	i	-13.0	-3.7	-10.9	i	-4.4	.	.
CC(C)(C)SC(=O)CC1NS(=O)(=O)OC2CCCCC12 (configuration not stated)	i	.	23.2*	-7.5	i	-3.1	-0.5	-4.0
COc1cccc(N2CCN(CC(=O)Nc3ccccc3C(=O)NCCc3ccccc3)CC2)c1	i	.	-6.7	-6.3	.	0.0	.	.
Clc1ccccc1CN1CCN(c2ncccn2)CC1	i	.	28.5*	9.2	i	-7.1	0.0	98.1*
O=C(O)c1cnc(-c2ccccc2)nc1Sc1cccc(Cl)c1	i	10.9	3.4	-3.8	i	-8.4	.	.
COc1ccc(N2CCN(Cc3nc(N)nc(N4CCCc5ccccc54)n3)CC2)cc1	i	-8.3	9.3	-4.5	i	1.9	.	.
Cc1cccc(-c2nnc(SCC(=O)Nc3cc(C)on3)n2C)c1	i	.	17.8*	-8.0	i	7.1	-0.5	-3.5
Cc1ccc(NC(=O)CN(C)S(=O)(=O)c2ccc(Cl)s2)c(O)c1	i	.	17.8*	0.1	.	3.0	-0.8	-1.0
COc1ccc(OCC(O)CN2C(=O)c3ccccc3C2=O)cc1 (configuration not stated)	i	.	3.2	4.2	i	-8.8	.	.
COc1cc(/C=N/NC(=O)CCC(=O)Nc2ccc(C)cc2)ccc1O	i	-3.7	-1.6	-5.7	i	-2.5	.	.
SMILES	ANO1 activ	TLR4 MyD88 comp	m5-HT2A agonist	NOD2 RIPK2 PPI	ANO1 block	TLR9-MyD88 inh	MOR ag counter	HTR2A ag conf
CCn1c(CNC(=O)COc2ccc(C(C)C)cc2)nnc1SCC(=O)Nc1ccccc1C(C)C	i	3.3	18.2*	14.9	25*	7.2	-0.2	2.2
O=[N+]([O-])c1cccc(CN2CCN(c3ncccn3)CC2)c1	i	.	14.6*	-1.3	i	-8.3	-0.1	59.5*
COC(=O)c1sc(S(=O)(=O)Nc2c(C)nn(C)c2C)c(C(=O)OC)c1C	i	.	1.0	-8.2	.	-7.0	.	.
CC(C)c1[nH]nc2c1C1(CCN(Cc3ccccc3)CC1)C(C#N)=C(N)O2	i	5.7	30.7*	-7.4	i	-9.9	-0.5	-4.8
CN1CCN(C(=O)c2ccc(CSc3ccc(Cl)cc3)cc2)CC1	i	-3.1	-8.4	-13.1	i	3.2	.	.
CCc1cc2c(SCc3ccc(C(=O)OC)o3)ncnc2s1	i	.	14.6*	-5.4	i	0.6	-0.4	-1.6
COc1ccc(NC(=S)N2CCC3CC2c2cc(-c4ccc5c(c4)OCO5)ccc23)c(OC)c1 (configuration not stated)	.	.	5.4	0.2	.	.	.	.
CC(=O)N1CCC(C(=O)Nc2cc(S(=O)(=O)N3CCCCC3)ccc2C)CC1	.	.	8.2	1.4	.	0.7	.	.
CC(=O)c1ccccc1OCCOc1ccccc1C(C)=O	i	.	-0.5	12.2	i	-5.0	.	.
COc1ccc(CN2C(=O)C(CC(=O)NC3CCCC3)CC(C(=O)N(C)C)=C2C)cc1 (configuration not stated)	.	.	30.0*	1.6	.	-5.6	-0.7	-2.2
Cc1noc(C)c1S(=O)(=O)NCc1ccc2c(c1)OCO2	i	.	31.5*	-8.2	i	5.4	-0.5	-5.3
CC1(Cc2ccccc2Cl)C(=O)Nc2cc(-c3ccccc3Cl)ccc21 (configuration not stated)	.	.	10.0	-1.3	.	.	.	.
O=C(NC(C(=O)N/N=C/c1ccncc1)c1n[nH]c(=O)c2ccccc12)c1ccccc1 (configuration not stated)	i	.	4.3	-3.4	i	-0.1	.	.
COc1ccc(NC(=O)c2c[nH]c(=O)n(-c3ccc(C)c(C)c3)c2=O)c(OC)c1	i	.	4.5	-14.7	.	-6.1	.	.
COc1ccc(N2CCN(C(=O)CCC(=O)N3CC(C)Oc4ccccc43)CC2)cc1 (configuration not stated)	i	.	2.8	-6.9	i	4.4	.	.
Cc1cccc(C)c1NC(=O)c1sc(N)nc1-c1ccccc1	i	-20.1	19.4*	4.3	i	2.4	0.2	-2.0
